About 83,000 compounds went through this panel and 20% of them were active in at least one assay; those are over-represented in the sample as a whole.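 Single-dose data. Exposure time 48 hours. Values below 10 considered active.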 Values without a mark were called inactive. Active and inactive are the calls of the source.

In PubChem BioAssay (NCI) one finds growth data, which are given here for eight compounds.

Some test systems named below: NCI-H23 lung; NCI-H226 lung; NCI-H322M lung; HOP-62 NSCLC; NCI-H460 lung; HOP-92 NSCLC; NCI-H522 lung; A549/ATCC NSCLC; 786-0 renal; COLO 205 colon; DU-145 prostate; K-562 leukemia; MALME-3M melanoma; MDA-MB-231 breast; RXF 393 renal; SF-268 CNS; SF-295 CNS; SF-539 CNS; UACC-257 melanoma; M14 melanoma.
Test in all cases: NCI-60 one-dose screen, 48 h (100 = growth as untreated, 0 = no growth, -100 = all killed)
Holding throughout (details): 10 µM unless noted

Take `Cc1cc(-c2ccccc2)nc2ccccc12`: the growth was 90.4% with NCI-H23 lung; 90.2% in the assay on NCI-H226 lung; 103% in the assay on NCI-H322M lung; 79.8% in the assay with HOP-62 NSCLC; 103% in the assay with NCI-H460 lung; 95.7% in the assay with HOP-92 NSCLC. The growth in the assay with NCI-H522 lung was 90.5%; in the assay on A549/ATCC NSCLC, 90.2%; in the assay on 786-0 renal, 109%; in the assay with COLO 205 colon it was 96.5%; in the assay with DU-145 prostate, 112%; in the assay with K-562 leukemia it was 91.8%. Also, the growth in the assay on MALME-3M melanoma is 99.4%; in the assay on MDA-MB-231 breast, 94.3%; in the assay with RXF 393 renal it was 94.6%; in the assay with SF-268 CNS it was 94.7%; in the assay with SF-295 CNS it was 97.6%; in the assay with SF-539 CNS it was 98.2%. The growth was 99.9% with UACC-257 melanoma and 96.6% in the assay on M14 melanoma.

Regarding `C#C[C@@]1(O)[C@@H](CO)O[C@@H](n2cc(Br)c3c(Cl)ccnc32)[C@@H]1O`, the growth was 31.9% in the assay with NCI-H23 lung; 47.2% in the assay with NCI-H226 lung; 11.7% with NCI-H322M lung; 36.4% in the assay with HOP-62 NSCLC; 45% in the assay on NCI-H460 lung; -60.5% (active) with HOP-92 NSCLC. The growth in the assay on NCI-H522 lung was 32%; with A549/ATCC NSCLC, 46.2%; in the assay on 786-0 renal, 33.5%; in the assay with COLO 205 colon, 17.2%; in the assay on DU-145 prostate it was -41.3% (active); with K-562 leukemia, 14.3%. Besides, the growth was 62.1% in the assay with MALME-3M melanoma; -26.6% (active) in the assay with MDA-MB-231 breast; -15.9% (active) in the assay with RXF 393 renal; 61.7% in the assay on SF-268 CNS; 26.6% in the assay on SF-295 CNS; 17.8% in the assay on SF-539 CNS. In addition, the growth in the assay on UACC-257 melanoma is 91.3%; in the assay with M14 melanoma, 62.4%.

Turning to `Fc1ccc(/C=N/n2c(-c3cc(Cl)cc(Cl)c3Cl)nn(CNc3ccc(Cl)nn3)c2=S)cc1`, the growth with NCI-H23 lung was 86.3%; in the assay with NCI-H226 lung, 97.1%; in the assay with NCI-H322M lung, 94.9%; in the assay on HOP-62 NSCLC, 82.4%; in the assay on NCI-H460 lung, 112%; with HOP-92 NSCLC, 49.5%. Also, the growth in the assay with NCI-H522 lung was 82.8%; in the assay on A549/ATCC NSCLC, 99.3%; in the assay with 786-0 renal, 85.5%; with COLO 205 colon it was 100%; with DU-145 prostate, 121%; in the assay on K-562 leukemia, 85.8%. Also, the growth in the assay on MALME-3M melanoma was 103%; in the assay with MDA-MB-231 breast it was 83.3%; with RXF 393 renal it was 97%; in the assay on SF-268 CNS it was 105%; with SF-295 CNS it was 121%; in the assay on SF-539 CNS it was 97.6%. Moreover, the growth in the assay with UACC-257 melanoma is 98.1%; in the assay with M14 melanoma, 85.6%.

In the case of `Cc1ccc2[nH]c3nc4cccnc4c(C)c3c2c1`, the growth was 36.5% in the assay on NCI-H23 lung; 77.9% with NCI-H226 lung; 44.4% in the assay on NCI-H322M lung; 63.2% with HOP-62 NSCLC; 11.4% with NCI-H460 lung; 115% in the assay on HOP-92 NSCLC. Further, the growth in the assay on NCI-H522 lung is 70.3%; with A549/ATCC NSCLC it was 74.5%; with 786-0 renal, 107%; in the assay on COLO 205 colon, 101%; with DU-145 prostate, 102%; in the assay on K-562 leukemia, 89.1%. For the same compound, the growth is 127% with MALME-3M melanoma; 37.1% in the assay on MDA-MB-231 breast; 84.7% in the assay on RXF 393 renal; 92.3% with SF-268 CNS; 99.9% in the assay on SF-295 CNS; 76.2% in the assay with SF-539 CNS. The growth with UACC-257 melanoma was 112%; with M14 melanoma it was 103%.

For `COc1ccc(OC)c(NCC(=O)n2nc(/C=C\c3ccc(O)c(OC)c3)cc2/C=C\c2ccc(O)c(OC)c2)c1`, the growth in the assay with NCI-H23 lung is 19.1%; in the assay on NCI-H226 lung, 29%; with NCI-H322M lung, 29.5%; with HOP-62 NSCLC, 11.8%; in the assay with NCI-H460 lung, 8.27% (active); in the assay with HOP-92 NSCLC, 34.5%. Also, the growth was -19.3% (active) with NCI-H522 lung; 21.4% in the assay with A549/ATCC NSCLC; -7.3% (active) in the assay on 786-0 renal; -46.8% (active) with COLO 205 colon; 22.9% with DU-145 prostate; 4.4% (active) in the assay on K-562 leukemia. Also, the growth in the assay with MALME-3M melanoma is 23.3%; in the assay on MDA-MB-231 breast, 15.7%; in the assay on RXF 393 renal, -49.5% (active); with SF-268 CNS it was 23.1%; with SF-295 CNS it was 24%; with SF-539 CNS, 0.158% (active). The growth in the assay with UACC-257 melanoma is 30.2%; in the assay on M14 melanoma, 16.5%.

In the case of `CCCCNc1cc(C(=O)O)cc(S(N)(=O)=O)c1Oc1ccccc1`, the growth in the assay on NCI-H23 lung was 102%; with NCI-H226 lung it was 91%; with NCI-H322M lung it was 101%; in the assay on HOP-62 NSCLC it was 101%; in the assay with NCI-H460 lung it was 104%; with HOP-92 NSCLC, 81%. In addition, the growth is 102% with NCI-H522 lung; 105% in the assay with A549/ATCC NSCLC; 103% in the assay with 786-0 renal; 98.6% with COLO 205 colon; 110% with DU-145 prostate; 98.2% with K-562 leukemia. The growth in the assay on MALME-3M melanoma is 96.2%; in the assay on MDA-MB-231 breast it was 122%; in the assay with RXF 393 renal it was 91.1%; with SF-268 CNS, 105%; with SF-295 CNS it was 102%; in the assay on SF-539 CNS it was 105%. Further, the growth with UACC-257 melanoma is 105%; in the assay with M14 melanoma, 109%.

For the compound `Cc1ccc(N(CC2=NCCN2)c2cccc(O)c2)cc1`, the growth with NCI-H23 lung is 100%; with NCI-H226 lung, 100%; in the assay on NCI-H322M lung it was 91.5%; in the assay with HOP-62 NSCLC, 103%; in the assay with NCI-H460 lung it was 107%; with HOP-92 NSCLC, 91.2%. Further, the growth in the assay with NCI-H522 lung was 102%; in the assay with A549/ATCC NSCLC, 98.8%; with 786-0 renal, 96.8%; in the assay on COLO 205 colon it was 119%; with DU-145 prostate, 112%; in the assay with K-562 leukemia, 86.3%. For the same compound, the growth is 90.4% with MALME-3M melanoma; 113% in the assay with MDA-MB-231 breast; 98.5% in the assay on RXF 393 renal; 107% with SF-268 CNS; 83.3% in the assay on SF-295 CNS; 106% in the assay with SF-539 CNS. The growth with UACC-257 melanoma and in the assay on M14 melanoma was 103% throughout.

Turning to `CC(C)C(=O)Nc1nc2c(s1)CCCc1ccn(S(=O)(=O)c3ccccc3)c1-2`, the growth was 86.8% with NCI-H23 lung; 94% in the assay on NCI-H226 lung; 90% in the assay on NCI-H322M lung; 90.6% in the assay with HOP-62 NSCLC; 103% in the assay with NCI-H460 lung; 112% in the assay on HOP-92 NSCLC. The growth with NCI-H522 lung was 70.5%; in the assay with A549/ATCC NSCLC it was 82.3%; in the assay on 786-0 renal it was 89.9%; with COLO 205 colon, 110%; in the assay on DU-145 prostate, 98.8%; with K-562 leukemia it was 73.8%. Further, the growth in the assay with MALME-3M melanoma is 114%; in the assay with MDA-MB-231 breast it was 108%; in the assay on RXF 393 renal it was 119%; in the assay with SF-268 CNS it was 99.2%; in the assay on SF-295 CNS it was 90.6%; with SF-539 CNS it was 100%. For the same compound, the values for the growth in the assay with UACC-257 melanoma and in the assay with M14 melanoma were 93.7% and 96.9%, respectively.
